Measurements published in PubChem BioAssay AID743269 (The Scripps Research Institute Molecular Screening Center, 2014).
In all, about 370,000 compounds went through this assay and about 2,400 (0.65%) were called active. What follows is part of a selection rich in actives, with near analogues and random picks from the rest. A number with no mark means an inactive call.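 Rule for the calls: active = inhibition above the screen-wide mean plus 3 SD (cut at about 13% in these data); inactive = the rest.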

The compounds below were run on HIV-1 integrase (with human LEDGF/p75) (assay: blockers of LEDGF/p75-dependent integrase strand transfer – biochemical, TR-FRET, high throughput, primary screen (AID 743269;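 note: signal is the Cy5 over europium emission ratio at 671 and 618 nm; 0% = plate median of compound wells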)). Conditions: TR-FRET IN-LEDGF/p75 DNA integration, Eu/Cy5; at 3.7 µM; hits give high values.

Compound | inhibition
CCOC(=O)C1CCN(C(=O)C(C)(C)NC(=O)Nc2ccc(F)c(F)c2)CC1 | 3.2%
O=C(Nc1ccccc1)N1CCN(Cc2nc3ccccc3c(=O)[nH]2)CC1 | -2.46%
Cc1ccc(C(=O)N/C(=C/c2cccs2)C(=O)N2CCCCC2)cc1 | 33% (active)
O=C(CSc1nnc(COc2ccccc2)n1Cc1ccco1)c1ccc2ccccc2c1 | 1.68%
Cc1ccccc1CN1CCCCC(NC(=O)Nc2ccccc2F)C1=O (centres undefined) | -1.11%
O=C(NC1CCC1)c1ccc(C#Cc2cccc(F)c2)c[n+]1[O-] | -0.89%
CCN(CC)CCCC(C)n1c2nc(=O)[nH]c(=O)c-2nc2cc(Cl)ccc21 (centres undefined) | 19.5% (active)
Cc1ccccc1C(=O)N1CCC(C(=O)Oc2ccc(C#N)cc2)CC1 | -4.31%
CCOC(=O)[C@]12CCCC3=C1N(CCC3)C(=O)[C@@H](CC(=O)N1CCSCC1)C2 | 4.16%
C=CCN1C(=O)[C@@H](CC(=O)N2CCN(C(=O)OCC)CC2)[C@]2(C(=O)OCC)CCCCC/C=C/12 | -0.68%
COC(=O)[C@]12C[C@H](CC(=O)NCc3ccccc3)C(=O)N(Cc3ccccc3)C1=C[C@H](COCc1ccccc1)O[C@@H]2C | -1.62%
CCCn1c(C)cc(-c2csc(NC(=O)CCc3nc4ccccc4c(=O)[nH]3)n2)c1C | 5.25%
C=CCn1c(=S)[nH]c2scc(-c3ccco3)c2c1=O | 42.3% (active)
COC(=O)[C@]12C[C@H](CC(=O)NCc3cccs3)C(=O)N(CCc3ccc(OC)c(OC)c3)C1=C[C@H](C(C)C)O[C@@H]2C1CC1 | 4.37%
C=CC1=C(C(=O)O)N2C(=O)[C@@H](NC(=O)/C(=N\OCC(=O)O)c3csc(N)n3)[C@H]2SC1 | 19.9% (active)
COC(=O)[C@]12C[C@H](CC(=O)NCC34CC5CC(CC(C5)C3)C4)C(=O)N(Cc3ccc(Cl)cc3Cl)C1=C[C@H](COCc1ccccc1)O[C@@H]2C | -4.42%
CC(=O)Nc1ccc(C(=O)OCC(=O)Nc2ccc([N+](=O)[O-])cc2C(F)(F)F)cc1 | 1.78%
Cc1cc2nc3c(=O)[nH]c(=O)nc-3n(C[C@H](O)[C@H](O)[C@H](O)CO)c2cc1C | -0.23%
COc1cccc(NC(=O)COC(=O)/C=C/c2ccco2)c1 | 20.4% (active)
N#Cc1ccc(OC[C@@H](O)CN2CCC(C(O)(c3ccccc3)c3ccccc3)CC2)c(F)c1 | 1.07%
Cc1ccsc1-c1cc(C(=O)O)c2c(ccc3ccccc32)n1 | 0.22%
CC(C(=O)Nc1ccccc1-c1ccccc1)N1CCOCC1 (centres undefined) | -2.51%
O=C(NCc1ccc(Cl)cc1)C1CCCN(c2nc3ccccc3o2)C1 (centres undefined) | -2.98%
COc1ccc(-n2c(SCC(=O)Nc3ccc4c(c3)OCCO4)nnc2-c2ccc(Cl)cc2)cc1 | 3.45%
CC(=O)OCC1(O)CC23CCC4c5ccoc5CCC4(C)C2CCC1C3 (centres undefined) | 36.9% (active)
O=C(CCN1C(=O)c2ccccc2C1=O)NCCCn1ccnc1 | 1.21%
O=C(CSc1nc2ccccc2nc1N1CCCCC1)N1CCN(S(=O)(=O)c2cccc([N+](=O)[O-])c2)CC1 | 7.35%
Cc1ccc(-n2c(SCC(=O)Nc3ccc(S(=O)(=O)Nc4nccs4)cc3)nnc2-c2ccccn2)cc1 | -3.23%
CCOc1ccc(N(CC(=O)Nc2c(C)n(C)n(-c3ccccc3)c2=O)S(=O)(=O)c2ccc(Cl)s2)cc1 | 2.7%
